In the library only some 1.5% were active in any assay of this set; here they are far more common.
FEN1 inh – qHTS Assay for the Inhibitors of Human Flap endonuclease 1 (FEN1). P39748. Recombinant FEN1 flap cleavage, fluorescence, 15 min. Potency, µM (top dose mostly 114 µM), without a hit: top-dose activity change, negative = inhibition, hits mostly inhibitors. hit rate 0.35% among 390,000. AID 588795, 2011; note: potency is the fitted concentration of half-maximal effect; % is set by controls: 0 for no effect and ±100 for the full control effect; nearly all actives have a fitted effect of over 65% in size
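Reaction started by adding substrate (50 nM final) to 10 nM enzyme after 15 min room-temperature compound preincubation. Reads at 0 and 15 min, with data normalized and fitted to a four-parameter Hill equation.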
WRN helicase inh-1 – qHTS for Inhibitors of WRN Helicase; Bifunctional 3'-5' exonuclease/ATP-dependent helicase WRN (Homo sapiens), Q14191; WRN helicase unwinding, fluorescent forked duplex, kinetic; Potency, µM (top dose mostly 114 µM), inactives show at the top dose activity change, negative = inhibition, usual class: inhibitors; hit rate 0.46% among 360,000; AID 651768, 2012; note: potency is the fitted concentration of half-maximal effect; % is set by controls: 0 for no effect and ±100 for the full control effect; nearly all actives have a fitted effect of over 55% in size
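Screening of the MLSMR collection measured strand separation of a quenched forked DNA duplex (100 nM) by 20 nM WRN with 2 mM ATP, all final. Compounds were preincubated with enzyme 15 min at room temperature.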
Tb PFK inh-1 – qHTS Assay to Find Inhibitors of T. brucei phosphofructokinase | hit rate 0.17% among 330,000 | Potency, µM (doses to about 57.5 µM), for the others: at the highest dose activity, negative = inhibition, most hits filed as inhibitors | T. brucei PFK, ADP-Glo luminescence | AID 485367, 2010;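 note: potency is the fitted concentration of half-maximal effect; 0% = uninhibited 1x PFK enzyme wells and -100% = no-enzyme wells; nearly all actives have a fitted effect of over 60% in size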
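Luminescent ADP detection (ADP-Glo, two-step: ATP depletion then ADP-to-ATP conversion for luciferase) reported PFK activity after 45 min room-temperature reaction of 1.25 nM enzyme with 0.5 mM F6P and 0.1 mM ATP at pH 8.0.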
PGK inhibitor – qHTS Assay to Find Inhibitors of Phosphoglycerate Kinase; Phosphoglycerate kinase, glycosomal (Trypanosoma brucei brucei), P07378; PGK/GAPDH coupled, Kinase-Glo luminescence, 60 min; Potency, µM (highest dose often 57.5 µM), inactives show at the top dose activity change, negative = inhibition, most hits filed as inhibitors; hit rate 0.043% among 380,000; note: potency is the fitted concentration of half-maximal effect; % is set by controls: 0 for no effect and ±100 for the full control effect; nearly all actives have a fitted effect of over 60% in size
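Recombinant glycosomal PGK reaction used 1,3-bisphosphoglycerate generated in-well by GAPDH (100nM final) in 100mM TEA pH 7.6, 5mM MgCl2, 0.01% Tween-20. After 60 minutes at room temperature, ATP was read by Kinase-Glo Plus luminescence end-point.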
TDP1 inh – qHTS Assay for Inhibitors of Tyrosyl-DNA Phosphodiesterase (TDP1); Tyrosyl-DNA phosphodiesterase 1 (Homo sapiens), Q9NUW8; recombinant TDP1, AlphaScreen DNA substrate cleavage; Potency, µM (highest dose often 130 µM), inactives show at the highest dose activity change, negative = inhibition, most hits filed as inhibitors; hit rate 0.28% among 350,000; AID 485290, 2010; note: potency is the fitted concentration of half-maximal effect; % is set by controls: 0 for no effect and ±100 for the full control effect; nearly all actives have a fitted effect of over 40% in size
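Compounds were preincubated with Tdp1 (1 nM final) for 15 min at room temperature before substrate (15 nM final) started a 5 min reaction; beads (10 ug/ml final) were then added for 10 min before AlphaScreen detection.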
PI5P4K alpha inh – qHTS for Inhibitors of phosphatidylinositol 5-phosphate 4-kinase (PI5P4K) | Phosphatidylinositol 5-phosphate 4-kinase type-2 alpha (Homo sapiens), P48426 | PI5P4Kalpha enzyme, ADP-Glo luminescence, 60 min; hits give low values | max response, % | hit rate 1.2% among 330,000 | AID 652105, 2013; active = max response of -50% or lower; inconclusive = between -30% and -50%; inactive = -30% or higher; note: value at the top dose of about 77 µM; % is set by controls: 0 for no effect and ±100 for the full control effect
Target sequence (P48426 whole entry, looked up): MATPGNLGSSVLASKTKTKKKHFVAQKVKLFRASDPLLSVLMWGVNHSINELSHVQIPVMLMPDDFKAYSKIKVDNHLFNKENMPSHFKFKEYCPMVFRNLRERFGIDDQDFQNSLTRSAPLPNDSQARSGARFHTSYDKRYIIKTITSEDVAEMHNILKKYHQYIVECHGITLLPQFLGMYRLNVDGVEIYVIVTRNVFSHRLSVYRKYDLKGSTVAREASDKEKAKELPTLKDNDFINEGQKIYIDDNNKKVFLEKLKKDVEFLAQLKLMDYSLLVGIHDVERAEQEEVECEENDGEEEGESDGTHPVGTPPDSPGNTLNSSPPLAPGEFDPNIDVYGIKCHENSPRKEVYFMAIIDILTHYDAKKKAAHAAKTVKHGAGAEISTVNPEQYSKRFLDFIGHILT
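Reactions run in 0.038 M HEPES pH 7.4, 0.28 mM EGTA, 0.1% CHAPS and 5% DMSO, with PI5P4Kalpha, substrate, compound and 5 microM ATP final, one hour at room temperature. Readout is ADP-Glo luminescence.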
TbPFK ATP – Tb PFK orthogonal confirmatory assay using ATP depletion (Kinase-Glo Plus) as an alternative measure of Tb PFK activity: Hit Validation; shares compounds with Tb PFK inh-1; Tb PFK enzyme, ATP depletion, Kinase-Glo Plus luminescence; Potency, µM (titrated, usually from 57.5 µM), for inactives: top-dose inhibition; hit rate 47% among 1,100; AID 504636, 2011; calls by dose curve; note: potency is the fitted concentration of half-maximal effect; nearly all actives have a fitted effect of over 60% in size
Tb PFK inh-2 – Inhibitors of T. brucei phosphofructokinase: Hit Validation | shares compounds with Tb PFK inh-1 | purified T. brucei PFK, ADP-Glo luminescence, 45 min | Potency, µM (highest dose often 57.5 µM), for the others: at the highest dose activity change, negative = inhibition, usual class: inhibitors | hit rate 41% among 1,100;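 note: potency is the fitted concentration of half-maximal effect; plate controls were full PFK enzyme control for no effect and no enzyme control for full effect; nearly all actives have a fitted effect of over 60% in size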
WRN helicase inh-2 – qHTS for Inhibitors of WRN Helicase: Confirmatory Assay for Cherry-picked Compounds. shares compounds with WRN helicase inh-1. WRN helicase DNA unwinding, fluorescence kinetic. Potency, µM (titrated, usually from 57.1 µM), inactives show top-dose activity, negative = inhibition, hits mostly inhibitors. hit rate 63% among 610. AID 720497, 2013; note: potency is the fitted concentration of half-maximal effect; nearly all actives have a fitted effect of over 65% in size
TO DNA binding – qHTS for Inhibitors of WRN Helicase: Thiazole Orange DNA Binding Counterscreen | thiazole orange DNA binding displacement, fluorescence | hit rate 10% among 610 | shares compounds with WRN helicase inh-1 | Potency, µM (doses to about 57.1 µM), without a hit: at the highest dose activity change, negative = inhibition, hits mostly inhibitors;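 note: drop in dye fluorescence marks compound binding to DNA; potency is the fitted concentration of half-maximal effect; % is set by controls: 0 for no effect and ±100 for the full control effect; nearly all actives have a fitted effect of over 60% in size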
BLM helicase inh – qHTS for Inhibitors of WRN Helicase: BLM Helicase Counterscreen for WRN Inhibitors. shares compounds with WRN helicase inh-1. Recombinant BLM helicase DNA unwinding, red fluorescence. Potency, µM (highest dose often 57.1 µM), for the others: at the top dose activity change, negative = inhibition, usual class: inhibitors. hit rate 60% among 610. AID 720503, 2013; note: potency is the fitted concentration of half-maximal effect; nearly all actives have a fitted effect of over 60% in size
ADP-Glo counter – qHTS for Inhibitors of PI5P4K: ADP-Glo counter assay; 1,100 tested, under 10 active; shares compounds with PI5P4K alpha inh; Potency, µM (series often up to 76.9 µM), for inactives: at the highest dose activity change, negative = inhibition, hits mostly inhibitors; ADP-Glo detection counter-screen, luciferase luminescence, no enzyme
* hit, by the source's call; ? = inconclusive; . = not tested or not shown. Unless noted, calls come from the whole dose curve; as a rule, active = well fitted curve in the direction sought with a large enough effect; inconclusive = small, poorly fitted or top-dose-only effect, or another doubt; inactive = no such curve, though single readings can be large; an effect the other way counts as inactive or inconclusive.

SMILES	FEN1 inh	WRN helicase inh-1	Tb PFK inh-1	PGK inhibitor	TDP1 inh	PI5P4K alpha inh	TbPFK ATP	Tb PFK inh-2	ADP-Glo counter	others
O=C(NCCCN1CCOCC1)c1sc2cc([N+](=O)[O-])ccc2c1Cl	?	28µM*	11µM*	3%	-5%	-68*	3.4µM*	4.3µM*	-1%	WRN helicase inh-2=-12%;TO DNA binding=-15%;BLM helicase inh=?
Cc1cc(NS(=O)(=O)c2ccc(NC(=O)COc3ccc(Br)cc3)cc2)nc(C)n1	?	-9%	?	1%	1%	-54*	8.5µM*	24µM*	-1%
Cc1nc2ccc(NC3=NCCCCC3)cc2s1	0%	-7%	11µM*	10%	10%	-55*	8.5µM*	6.7µM*	-10%
Oc1cc2c(cc1C(c1ccc(Cl)c(Cl)c1)N1CCCC1)OCO2 (centres undefined)	2%	?	21µM*	7%	-6%	-74*	?	?	5%
CCc1ccc(NC2=NCCCS2)cc1	3%	0%	1%	-2%	5%	10	.	.	.
C=C(C)c1cc2cc(C(C)=O)c(O)cc2o1	.	.	.	.	7%	.	.	.	.
COc1ccc(C(CNC(=O)Cc2ccc(Cl)c(Cl)c2)N2CCCCC2)cc1 (centres undefined)	-3%	-13%	-7%	-3%	4%	-1	.	.	.
